This note sets out measurements from PubChem BioAssay.

“And” between values parts separate entries of the source, which are not always exact repeats. Identical values can stand only once. For part of these data: Results with a measured potency or affinity are listed apart. The source made the active and inactive calls. Rule as the data show it, unless noted: active = parasite load remaining mostly below about 12% (no sharp cut-off); inactive = mostly above about 10%.

The inhibition is the relative decrease from the control value, in per cent. The viability is a per cent measure of how many cells are alive, often set against a control.

The nature of assay [1]: blockers of polyQ-driven CASP3 activation – cell-based (AID 1583). The following applies: polyglutamine-induced caspase-3 activation, cell assay; stronger effect = higher value;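 tested at 10 µM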.
Assay [2] can be described thus: yeast 75Q aggregation reduction – 75Q-TubU reporter (AID 1593). Conditions: Yeast 75Q polyglutamine aggregation reporter.
Assay [3] is described as follows: restoration of touch response, mutant HTT neurons – whole organism, C. elegans mechanosensory neurons, N-terminal huntingtin (AID 1599). Conditions: C. elegans polyQ-huntingtin mechanosensory neurons, stronger effect = higher value.
Assay [4] is described as follows: blockers of cytochrome c efflux from mitochondria – biochemical, purified mitochondria (AID 1603).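 Also: mouse liver mitochondria challenged with calcium chloride; signal normalized to the plate average as 100%.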 Conditions: stronger effect = lower value.
Assay [5] is described as follows: polyglutamine aggregate formation blockers (AID 1604). Conditions: polyglutamine-induced protein aggregation inhibition assay; stronger effect = higher value; tested at 2.5 µM.
Assay [6] in a line: glutamate transport activators, MN-1 cells, MN-1 cell line (AID 1612).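 Also: tested at 1 µM final; 0% = mean of DMSO vehicle wells on each plate; positive means more glutamate uptake than control and negative means less.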 Conditions: MN-1 motor neuron cells, stronger effect = higher value.
A short description of assay [7]: GFP-Q80 aggregate reduction, neuronal-like cells, cell-based, NGF-treated PC12, GFPQ80 (AID 1614).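 Also: lower means fewer inclusions and 0 means no inclusions at all.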 The following applies: PC12 NGF-treated GFP-polyQ80 inclusion reduction.
Assay [8] is described as follows: 75Q-TubH aggregate inhibition, S. cerevisiae, yeast (AID 1616). The following applies: S. cerevisiae 75Q-TubH polyglutamine aggregation suppression; stronger effect = higher value.
A short description of assay [9]: P. berghei load reduction in hepatocytes – cell-based, HepG2, luciferase luminescence, HepG2 viability, primary screen (AID 624349).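 Also: 100% = mean of DMSO negative control wells on the same plate.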 The following applies: P. berghei liver stage in HepG2, luciferase luminescence, concentration not given here; parasite load remaining: stronger effect = lower value; viability: measured here: HepG2 viability without parasites.
A short description of assay [10]: EMT-state selective cytotoxicity in co-culture – imaging, PC-3E GFP, TEM4-18 mCherry, primary screen (AID 1345086;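 active = compounds killing one labelled cell type while sparing the other, by normalised counts and ratio limits, not self-fluorescent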;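 as to all read-outs here: cells exposed to compound for 72 h before imaging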;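 as to red/green cell ratio (normalised): normalised mesenchymal count divided by normalised epithelial count so high means epithelial killing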). Conditions: PC-3E GFP / TEM4-18 mCherry co-culture, imaging cell counts, at 1 µM; for red/green cell ratio (normalised): actives lie on both sides, counts scaled to control wells, 1 = unselective.
A short description of assay [11]: viability loss with induced miR-34 in A549 – imaging, A549 dox-inducible miR-34, nuclei and caspase counts, primary screen (AID 1347080;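 active = compounds whose cell count with miR-34 switched on is under 0.7 times the count with it off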). The following applies: A549 miR-34 inducible, Hoechst nuclei count, 48 h.
[12] abbreviates: measured here: epithelial PC-3E GFP cell survival.
[13] abbreviates: measured here: mesenchymal TEM4-18 mCherry cell survival.
The mark [14] stands for this setting: stronger effect = lower value, cell number ratio, induced over uninduced.
Where [15] appears, read: measured here: relative caspase fold change +Dox/-Dox.
Setting [16] is: measured here: total cells with miR-34 induction, stronger effect = lower value.
Where [17] appears, read: measured here: total cells without miR-34 induction.

`C#C[C@]1(O)CCC2C3CCC4=CC(=O)CC[C@@H]4C3CC[C@@]21C` (some centres not stated): the inhibition in assay [1] was -3.25%. The molecule further yielded a score in assay [2] of 0.94. The molecule also came in with a rescue above control in assay [3] of 10.4. The cytochrome c release ratio in assay [4] was 1.47. The same molecule yielded an inhibition of aggregation in assay [5] of 89.7%. For the same molecule, the glutamate uptake change in [6] was -5.05%. In assay [7], this molecule registered an inclusion score of 2. Besides, the aggregation suppression score in [8] worked out at 0.524. The parasite load remaining in [9] is 118% (inactive) and 51.8% (inactive). Further, in [9], the viability is 71.2% and 90%. Moreover, the red/green cell ratio (normalised) in assay [10] is 0.86 (inactive). The figures for the normalised cell number in assay [10] (setting [12]) and in assay [10] (setting [13]) were 1.29 and 1.11, respectively. In addition, the figures for the fold change in assay [11] (setting [14]) and in [11] (setting [15]) were 0.914 (inactive) and 1.55, respectively. Also, the results for the cell count in assay [11] (setting [16]) and in [11] (setting [17]) were 10400 and 11300, respectively.

As to `CO[C@H]1/C=C/O[C@@]2(C)Oc3c(C)c(O)c4c(O)c(c(C=NN5CCN(C)CC5)c(O)c4c3C2=O)NC(=O)/C(C)=C\C=C\C(C)[C@H](O)[C@@H](C)[C@@H](O)[C@@H](C)[C@@H](OC(C)=O)[C@@H]1C` (some centres not stated), in assay [1], the inhibition was -10.8%. The score in [2] came out at 1.2. This molecule showed a rescue above control in assay [3] of 1.38. In addition, the cytochrome c release ratio in [4] was determined as 0.69. In addition, in assay [5], the inhibition of aggregation was 83.1%. In addition, the glutamate uptake change in [6] was -15.2%. Further, the inclusion score in assay [7] was 2. The molecule further showed an aggregation suppression score in assay [8] of 0.812. In [9], the parasite load remaining is 73.9% (inactive) and 34.2% (inactive). Moreover, the viability in assay [9] is 73.4% and 91.2%. For the same molecule, the red/green cell ratio (normalised) in assay [10] was 1.06 (inactive). Also, the figures for the normalised cell number in [10] (setting [12]) and in assay [10] (setting [13]) were 0.87 and 0.91, respectively. Further, the figures for the fold change in [11] (setting [14]) and in assay [11] (setting [15]) were 0.892 (inactive) and 3.2, respectively. The cell count stood at 11300 in assay [11] (setting [16]) and 12700 in assay [11] (setting [17]).

As to `Cn1nnnc1SCC1=C(C(=O)O)N2C(=O)C(NC(=O)C(O)c3ccccc3)C2SC1` (configuration not stated), the inhibition in assay [1] worked out at 15.1%. Also, in assay [2], the score stood at 1.62. The rescue above control in [3] is -1.89. For the same molecule, the cytochrome c release ratio in [4] was determined as 1.02. The same molecule yielded an inhibition of aggregation in assay [5] of 39.4%. Further, the glutamate uptake change in [6] was 14.2%. Besides, the inclusion score in [7] is 2. The same molecule yielded an aggregation suppression score in assay [8] of 1.25. Besides, the parasite load remaining in [9] was 39.2% (inactive). In assay [9], this molecule came in with a viability of 86%. For the same molecule, the red/green cell ratio (normalised) in [10] is 0.9 (inactive). Besides, the normalised cell number in [10] (setting [12]) amounted to 1.03; in [10] (setting [13]) it was 0.93. The fold change was 0.886 (inactive) in assay [11] (setting [14]) and 4.15 in assay [11] (setting [15]). In addition, the cell count is 11200 in assay [11] (setting [16]) and 12600 in assay [11] (setting [17]).

Turning to `CC(=O)O[C@H]1C[C@@]2(C)[C@@H](C[C@@H](O)C3[C@]2(C)CC[C@H]2[C@H](C)[C@H](O)CC[C@]32C)/C1=C(/CCC=C(C)C)C(=O)O` (some centres not stated), in assay [1], the inhibition was determined as 8.99%. The score in assay [2] turned out to be 1.55. The rescue above control in assay [3] is -0.35. Besides, the cytochrome c release ratio in [4] was found to be 1.24. Moreover, the inhibition of aggregation in [5] stood at 12.1%. Further, the glutamate uptake change in assay [6] is 11.6%. Also, the inclusion score in assay [7] worked out at 2. The same molecule had an aggregation suppression score in [8] of 1.1. In assay [9], the parasite load remaining was 99.6% (inactive) and 102% (inactive). In addition, the viability in [9] was 71.9% and 91.9%. For the same molecule, in assay [10], the red/green cell ratio (normalised) is 1.29 (inactive). Also, the values for the normalised cell number in assay [10] (setting [12]) and in assay [10] (setting [13]) were 1.06 and 1.36, respectively. Moreover, the fold change was 0.927 (inactive) in [11] (setting [14]) and 1.7 in [11] (setting [15]). Moreover, the cell count in assay [11] (setting [16]) is 11800; in [11] (setting [17]), 12700.

Regarding `C[C@]12C=CC(=O)C=C1CCC1C3C[C@@H](O)[C@](O)(C(=O)CO)[C@@]3(C)C[C@H](O)[C@@]12F` (some centres not stated), in assay [1], the inhibition was -13.4%. The same molecule had a score in assay [2] of 1.07. Also, the rescue above control in assay [3] is -12.1. Further, in [4], the cytochrome c release ratio was determined as 1.15. In [5], this molecule displayed an inhibition of aggregation of 48.1%. The glutamate uptake change in [6] was -1.32%. Besides, the inclusion score in [7] came out at 2. Further, the aggregation suppression score in assay [8] was 1.12. For the same molecule, in [9], the parasite load remaining was 233% (inactive) and 58.4% (inactive). Moreover, in assay [9], the viability is 72.6% and 84.9%. Moreover, the red/green cell ratio (normalised) in assay [10] is 1.46 (inactive). Besides, the normalised cell number in assay [10] (setting [12]) was 0.85; in assay [10] (setting [13]), 1.24. The fold change in [11] (setting [14]) is 0.829 (inactive); in assay [11] (setting [15]), 2.83. The results for the cell count in assay [11] (setting [16]) and in assay [11] (setting [17]) were 6430 and 7760, respectively.

For the molecule `CCC(=O)O[C@]1(C(=O)CCl)[C@@H](C)CC2C3CCC4=CC(=O)C=C[C@]4(C)[C@@]3(F)[C@@H](O)C[C@@]21C` (some centres not stated), the inhibition in assay [1] is -7.85%. In assay [2], this molecule returned a score of 0.96. Besides, the rescue above control in assay [3] was 0.61. Further, the cytochrome c release ratio in assay [4] came out at 1.1. The inhibition of aggregation in assay [5] worked out at 51%. The glutamate uptake change in assay [6] was found to be 19.7%. This molecule showed an inclusion score in [7] of 2. In assay [8], this molecule showed an aggregation suppression score of 1.08. In assay [9], the parasite load remaining was 202% (inactive) and 73.8% (inactive). Moreover, in assay [9], the viability is 86% and 95.6%. Besides, the red/green cell ratio (normalised) in assay [10] is 1.11 (inactive). For the same molecule, the normalised cell number in assay [10] (setting [12]) turned out to be 1.12; in assay [10] (setting [13]), 1.25. The fold change in assay [11] (setting [14]) was 0.913 (inactive); in [11] (setting [15]) it was 3.26. Besides, the cell count in assay [11] (setting [16]) stood at 7630; in [11] (setting [17]), 8360.
